BoNT-A LC inh2: blocks Botulinum neurotoxin A light chain protease. AID 588499. multiplex microsphere protease substrate cleavage, flow cytometry. 360,000 tested, 0.17% active. inhibition, % at 10 µM; in the data active = inhibition above about 30%; inconclusive = no clear call, values can overlap the other calls
GDH-TPI counter-1: GDH-TPI coupled enzyme inhibition counter-screen; GDH-TPI coupled enzyme counterscreen, NADH absorbance; inhibition, % at 4.8 µM; 360,000 tested, 1.2% active; AID 588335; in the data active = inhibition above about 30%
Anthrax LF inh2: blocks Bacillus anthracis lethal factor protease; P15917; multiplex microsphere protease cleavage assay, LF; inhibition, % at 10 µM; 360,000 tested, 0.12% active; AID 588501; in the data active = inhibition above about 30%; inconclusive = no clear call, values can overlap the other calls
Target sequence (P15917 whole entry, looked up): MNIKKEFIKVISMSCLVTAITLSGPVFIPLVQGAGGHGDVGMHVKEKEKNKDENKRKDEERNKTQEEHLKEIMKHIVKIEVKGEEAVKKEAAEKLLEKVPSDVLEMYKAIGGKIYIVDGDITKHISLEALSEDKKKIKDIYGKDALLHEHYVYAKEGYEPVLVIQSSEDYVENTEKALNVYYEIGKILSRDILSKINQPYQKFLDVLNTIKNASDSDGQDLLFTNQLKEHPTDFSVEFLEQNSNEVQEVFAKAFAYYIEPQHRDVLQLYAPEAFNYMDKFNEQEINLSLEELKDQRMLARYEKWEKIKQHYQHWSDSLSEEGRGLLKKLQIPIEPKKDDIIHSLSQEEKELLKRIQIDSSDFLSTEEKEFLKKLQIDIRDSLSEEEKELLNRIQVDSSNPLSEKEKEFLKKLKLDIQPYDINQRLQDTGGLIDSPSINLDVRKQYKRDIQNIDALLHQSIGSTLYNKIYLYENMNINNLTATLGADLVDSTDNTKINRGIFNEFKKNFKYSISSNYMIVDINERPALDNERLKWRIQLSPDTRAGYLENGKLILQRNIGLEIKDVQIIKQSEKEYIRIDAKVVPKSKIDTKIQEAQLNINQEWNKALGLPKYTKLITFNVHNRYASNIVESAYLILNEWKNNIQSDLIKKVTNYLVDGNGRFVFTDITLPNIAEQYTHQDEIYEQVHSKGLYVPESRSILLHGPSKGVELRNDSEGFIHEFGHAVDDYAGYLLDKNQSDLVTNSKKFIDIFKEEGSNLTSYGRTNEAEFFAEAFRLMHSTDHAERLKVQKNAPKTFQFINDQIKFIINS
BoNT-F LC inh: blocks Botulinum neurotoxin F light chain protease; Multiplex microsphere protease cleavage assay, flow cytometry; inhibition, % at 10 µM; 360,000 tested, 0.22% active; AID 588497; in the data active = inhibition above about 35%, passing the limit was not always enough; inconclusive = no clear call, values can overlap the other calls
Bead autofluor: compound fluorescence in toxin protease inhibitor counterscreen | compound autofluorescence counterscreen, microsphere flow cytometry; stronger effect = higher value | fluorescence intensity (no concentration beside the values) | 360,000 tested, 3.1% active | AID 624483; in the data active = fluorescence intensity above about 16000; inconclusive = no clear call, values can overlap the other calls
FBA Mtb inh: Mtb fructose-bisphosphate aldolase inhibition. AID 588726. inhibition, % at 1 µM. purified M. tuberculosis FBA, fluorescence read-out. 360,000 tested, 2.3% active
Mtb FBA inh conf: Mtb FBA inhibition, confirmed | shares compounds with FBA Mtb inh | purified M. tuberculosis FBA, fluorescence read-out | 5,600 tested, 78% active | inhibition, % at 1 µM
GDH-TPI counter-2: GDH-TPI inhibition counter-screen for FBA inhibitors. shares compounds with FBA Mtb inh. GDH-TPI coupled enzyme counterscreen, fluorescence. inhibition, % at 1 µM. 5,600 tested, 81% active. AID 652141; in the data active = inhibition above about 10%
Of the large screens only hits and unclear results are named; the others gave an inactive call (follow-up assays come after a bar, where shown). In the library only some 6.6% were active in any assay of this set; here they are far more common. Cut-off read from the data, not from the text of the source, unless noted: active = inhibition above about 27%; inactive = the rest.

Cc1cc(CNC(=O)c2cc(-c3ccccc3)nc3ccccc23)nn1C	none
Cc1cc(NC(=O)c2c([N+](=O)[O-])c(C)nn2C)no1	none
C=CCNC(=O)c1c(N)n(CCN2CCOCC2)c2nc3ccccc3nc12	FBA Mtb inh 50.9 | Mtb FBA inh conf 37.6 | GDH-TPI counter-2 27.1
CCC(=O)Nc1ccc(NC(=O)CSc2nnnn2Cc2ccccc2)cc1C	none
CCCn1c(N)c(N(CCOC)C(=O)c2ccc(-c3ccc(Cl)cc3)o2)c(=O)[nH]c1=O	none (no result: BoNT-A LC inh2, Anthrax LF inh2, BoNT-F LC inh, Bead autofluor)
O=C(O)CCCC(=O)N1N=C(c2ccccc2)CC1c1ccc2c(c1)OCO2 (centres undefined)	none
CCOC(=O)c1sc2nc(C)nc(NCc3ccccc3)c2c1C	FBA Mtb inh 53.5 | Mtb FBA inh conf inactive | GDH-TPI counter-2 inactive
CCOC(=O)CNC(=O)Nc1nnc(-c2ccc(OCC)cc2)o1	FBA Mtb inh 63 | Mtb FBA inh conf inactive | GDH-TPI counter-2 inactive
CCCC(=O)N1CCCC1(C)C(=O)Nc1cc(OC)c(OC)c(OC)c1 (centres undefined)	none
CCOC(=O)n1c2ccccc2c(=O)n1CCO	none (no result: GDH-TPI counter-1)
CCN(CC)CCCNC(=O)c1oc2ccc3c(c2c1C)C(O)CC(C)(C)O3 (centres undefined)	FBA Mtb inh 43.8 | Mtb FBA inh conf 54.6 | GDH-TPI counter-2 42.9
Cc1nc2c(-c3ccc(F)cc3)c(C)[nH]n2c(=O)c1Cl	FBA Mtb inh 42 (no result: BoNT-A LC inh2, Anthrax LF inh2, BoNT-F LC inh, Bead autofluor) | Mtb FBA inh conf inactive | GDH-TPI counter-2 21
COc1ccccc1/C=N/NC(=S)Nc1cccnc1	none
CCN(CC)CCN(Cc1cc2cc3c(cc2[nH]c1=O)OCO3)C(=S)NCC1CCCO1 (centres undefined)	FBA Mtb inh 56 | Mtb FBA inh conf 95 | GDH-TPI counter-2 70
Cc1cc(OC(C)C(=O)NCc2ccccn2)c2c(C)c(C)c(=O)oc2c1 (centres undefined)	FBA Mtb inh 43.6 | Mtb FBA inh conf active | GDH-TPI counter-2 172.8
Cc1cccc(S(=O)(=O)c2c(N)n(Cc3ccco3)c3nc4ccccc4nc23)c1	FBA Mtb inh 101 | Mtb FBA inh conf 76 | GDH-TPI counter-2 61
CCOC(=O)C1=C(COC(=O)Cc2ccccc2)NC(=O)NC1C (centres undefined)	none
CCN(CC)CCCN(Cc1cc2cc3c(cc2[nH]c1=O)OCO3)C(=S)NCCCOC	GDH-TPI counter-1 34, FBA Mtb inh 40 | Mtb FBA inh conf active | GDH-TPI counter-2 173
Cn1c2ccc(F)cc2c2ncn(CC3CCCO3)c(=O)c21 (centres undefined)	BoNT-F LC inh inconclusive, FBA Mtb inh 27.4 | Mtb FBA inh conf 175.7 | GDH-TPI counter-2 179.5
O=C(N[C@H]1/C=C\[C@@H](O)CCCC1)OCc1ccccc1	none
O=C(OCCCOC(=O)c1ccc([N+](=O)[O-])o1)c1ccc([N+](=O)[O-])o1	none
CCC1Oc2ccc(C)cc2N(CC(=O)N(Cc2cccnc2)Cc2cccc(F)c2)C1=O (centres undefined)	none
CCOC(=O)NC(=O)/C(C#N)=C(/C)N(C)C	none
O=S(=O)(Nc1cccc(-c2cn3cccnc3n2)c1)c1ccc(Cl)cc1	FBA Mtb inh 56.4 | Mtb FBA inh conf inactive | GDH-TPI counter-2 inactive
CCOCCCNC(=S)Nc1ccc2nc(N3CCOCC3)cc(C)c2c1	FBA Mtb inh 32.1 | Mtb FBA inh conf active | GDH-TPI counter-2 active
Cc1ccc(/C=N/NC(=O)CSc2nc3ccccc3[nH]2)o1	none
COC(=O)Cc1c[nH]c2cccc(OCC(O)CN(Cc3ccccc3)C(C)C)c12 (centres undefined)	FBA Mtb inh 29 | Mtb FBA inh conf inactive | GDH-TPI counter-2 25
Cc1ccc(S(=O)(=O)NN2C(=O)c3ccccc3NC2(C)C)cc1	FBA Mtb inh 36 | Mtb FBA inh conf active | GDH-TPI counter-2 active
O=c1[nH]c(SCc2ccc(F)cc2Cl)nc2ccccc12	none
COC(=O)C1=CN(CCOC23CC4CC(CC(C4)C2)C3)C=C(C(=O)OC)C1c1ccsc1	FBA Mtb inh 63 | Mtb FBA inh conf 101 | GDH-TPI counter-2 85
Cc1ccccc1OCCC(=O)Nc1ccc2c(C)cc(=O)oc2c1	FBA Mtb inh 95 | Mtb FBA inh conf 183 | GDH-TPI counter-2 153
COC(=O)CSc1nc(-c2cccs2)ccc1C#N	FBA Mtb inh 71 | Mtb FBA inh conf active | GDH-TPI counter-2 active
Cc1ccc(-n2nc3ccc(N)cc3n2)cc1Cl	FBA Mtb inh 27.8 | Mtb FBA inh conf 58.8 | GDH-TPI counter-2 46.5
O=C(O)c1ccccc1C(c1ccccc1)c1ccccc1O (centres undefined)	none
COc1cc(C2CC(=O)C3=C(C2)Nc2ncnn2C3c2cccs2)cc(OC)c1OC (centres undefined)	none
COc1c(Cl)cccc1-c1cn2ccc(C)cc2n1	FBA Mtb inh 38 | Mtb FBA inh conf 36 | GDH-TPI counter-2 39
CSC1=N/C(=C\c2cccnc2)C(=O)N1c1ccccc1	none
Cc1cc(=O)oc2cc(OCC(=O)N3CCC(C(N)=O)CC3)ccc12	FBA Mtb inh 27 | Mtb FBA inh conf active | GDH-TPI counter-2 active
CCOc1ccc(N2C(=O)CC(NCCNc3ccc(C(=O)c4cccs4)cc3)C2=O)cc1 (centres undefined)	none
O=C(Nc1cccc2ccccc12)c1ccc2sc([C@@H]3O[C@H](CO)[C@H](O)[C@H](O)[C@H]3O)nc2c1	none
O=C(CCCCCN1C(=O)c2ccccc2C1=O)Oc1ccc2c3c(c(=O)oc2c1)CCC3	FBA Mtb inh 62 | Mtb FBA inh conf inactive | GDH-TPI counter-2 inactive
COc1cc(/C=N/N=C2/NC(=O)C(CC(=O)O)S2)ccc1OCc1cccc(Cl)c1 (centres undefined)	none
COc1ccc(CC(=O)Nc2ccc(N(C)C)c3ccccc23)cc1	FBA Mtb inh 34 | Mtb FBA inh conf active | GDH-TPI counter-2 128
Cc1nn(-c2ccccc2)cc1/C=N/NC(N)=S	none
Cn1nc(-c2ccc(Cl)cc2)c2cc(C(=O)NCC3CCCO3)sc21 (centres undefined)	FBA Mtb inh 63 | Mtb FBA inh conf 81 | GDH-TPI counter-2 57
Cc1cc(=O)oc2cc(NC(=O)Cc3ccccc3)ccc12	FBA Mtb inh 80 | Mtb FBA inh conf active | GDH-TPI counter-2 185
CCCC(=O)N1CCC1(C)C(=O)Nc1ccc2nccnc2c1 (centres undefined)	FBA Mtb inh 43 | Mtb FBA inh conf 45 | GDH-TPI counter-2 24
O=C(NCc1ccc(Cl)cc1)C1CCN(S(=O)(=O)c2cccnc2)CC1	none

Assay outcomes as filed in PubChem.
